In the library only some 3.9% were active in any assay of this set; here they are far more common.
TWEAK-Fn14 inh = inhibitors of TWEAK-Fn14 interaction signaling; 2% of 360,000 active; inhibition, % at 10 µM; TWEAK-stimulated Fn14 reporter cells, luciferase luminescence, 8 h; in the data active means inhibition above about 50%
Peg3 prom inh-1 = Peg3 promoter activity inhibition | HeLa PEG-Prom luciferase reporter, luminescence, overnight | inhibition, % at 20 µM | 1.7% of 360,000 active | AID 588405;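 active means inhibition of at least 50% at 20 µM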
HIF-2a inh = blocks HIF-2a reporter activity; 786-0 RCC cells HIF-2a reporter, luciferase luminescence, overnight; inhibition, % at 18.8 µM; 0.72% of 360,000 active;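 active means inhibition of the luminescence signal of 40% or more relative to plate controls, in a single-dose primary screen at 18.75 µM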
CF NFkB block = blocks PAF-induced NF-kB reporter in cystic fibrosis cells; 0.86% of 360,000 active; KKLEB NF-kB-GFP reporter, GFP fluorescence overnight; inhibition, % at 5 µM;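 active means at least 50% inhibition at 5 µM, scaled per plate between neutral and stimulator controls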;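 further: PAF is a Pseudomonas aeruginosa culture filtrate used as stimulus; plate controls were PAF-stimulated DMSO wells for no effect and unstimulated DMSO wells for full effect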
TROY signal inh = blocks TROY-dependent signaling in reporter cells. 0.98% of 360,000 active. Q293 LMP1-TROYcd NF-kB luciferase reporter, 4 h. inhibition, % at 10 µM;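 active means compounds whose plate-normalised and pattern-corrected inhibition of the luciferase reporter signal at the single screening dose is 50% or more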
KKLEB tox = CF airway cell cytotoxicity counter-screen. 0.36% of 360,000 active. activity change (cytotoxicity), % at 5 µM. AID 602141. KKLEB CF airway cells viability, ATPlite luminescence, overnight; stronger effect = lower value; cells stimulated with P. aeruginosa culture filtrate;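 active means corrected activity change at or below -50% at 5 µM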
Peg3 prom inh-2 = confirmation of Peg3 promoter inhibitors; shares compounds with Peg3 prom inh-1; HeLa PEG-Prom luciferase reporter, luminescence, overnight; inhibition, % at 20 µM; 84% of 1,300 active; AID 602417;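 active means at 20 µM dose, 40% or more inhibition averaged across four replicates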
* hit, by the source's call; ! = not confirmed by another sample.

How did Cc1cc(/C=c2/sc3nc4ccccc4n3c2=O)c(C)n1-c1ccccn1 do in these assays?
TWEAK-Fn14 inh: 82.5*; Peg3 prom inh-1: 74.7*; HIF-2a inh: 74.7*; CF NFkB block: 9.5; TROY signal inh: 75.2*; KKLEB tox: -54.4*; Peg3 prom inh-2: 88.3*

What do the screens show for `CN(CC(=O)Nc1ccc(Cl)c(C(F)(F)F)c1)C(=O)c1cc(-c2ccncc2)nc2ccccc12`?
TWEAK-Fn14 inh: 47.1; Peg3 prom inh-1: 77.1*; HIF-2a inh: 17.1; CF NFkB block: -1.0; TROY signal inh: 35.7; KKLEB tox: -21.8; Peg3 prom inh-2: 91.5*

Results for COC(=O)c1cc(OC)c(OC)cc1NC(=O)CC1CCCCC1 ?
TWEAK-Fn14 inh: -22.2; Peg3 prom inh-1: 15.2; HIF-2a inh: -0.1; CF NFkB block: 21.4; TROY signal inh: -3.2; KKLEB tox: -0.3

What do the screens show for `CCCCNc1c(-c2ccc(SC(C)CC)c(OC)c2)nc2ccc(Cl)cn12` (stereo unspecified)?
TWEAK-Fn14 inh: -25.4; Peg3 prom inh-1: -61.4; HIF-2a inh: -151.6; CF NFkB block: 25.7; TROY signal inh: -47.2; KKLEB tox: -6.4

Results for Cc1cc(C)c2c(N)c3cccc(C)c3nc2n1 ?
TWEAK-Fn14 inh: -30.2; Peg3 prom inh-1: 106.8*; HIF-2a inh: -58.0; CF NFkB block: -198.1; TROY signal inh: -50.4; KKLEB tox: -3.5; Peg3 prom inh-2: 99.0*

How did Cc1nc(-c2ccc(F)cc2)c(CC(=O)N(C)CC(=O)Nc2ccc(Cl)c(C(F)(F)F)c2)s1 do in these assays?
TWEAK-Fn14 inh: 26.1; Peg3 prom inh-1: 57.8*; HIF-2a inh: 8.4; CF NFkB block: 19.4; TROY signal inh: 42.7; KKLEB tox: -25.7; Peg3 prom inh-2: 56.3*

What do the screens show for `O=[N+]([O-])CC1(n2nc3ccccc3n2)CCCCC1`?
TWEAK-Fn14 inh: 36.9; Peg3 prom inh-1: 66.8*; HIF-2a inh: 6.6; CF NFkB block: 46.0; TROY signal inh: 17.7; KKLEB tox: -47.4; Peg3 prom inh-2: -1.9

How did CCCCCCCNC(=O)C1(CC2CC(c3ccccc3)=NO2)CCNCC1 (stereo unspecified) do in these assays?
TWEAK-Fn14 inh: -4.1; Peg3 prom inh-1: 94.0*; HIF-2a inh: -11.2; CF NFkB block: 9.9; TROY signal inh: -17.5; KKLEB tox: -5.3; Peg3 prom inh-2: 78.8*

How did CC(=O)OC1(C)C=Cc2ccccc2C1=NS(=O)(=O)c1ccccc1 (stereo unspecified) do in these assays?
TWEAK-Fn14 inh: -7.8; Peg3 prom inh-1: 10.9; HIF-2a inh: 17.1; CF NFkB block: 38.7; TROY signal inh: 2.0; KKLEB tox: 18.1

Results for N=c1c2c(-c3ccccc3)c(-c3ccccc3)n(Cc3ccccc3)c2ncn1CCO ?
TWEAK-Fn14 inh: -34.6; Peg3 prom inh-1: 98.5*; HIF-2a inh: 34.3; CF NFkB block: 16.3; TROY signal inh: 9.6; KKLEB tox: -9.9; Peg3 prom inh-2: 95.8*

What do the screens show for `O=c1cc(CSc2nnc(-c3ccccc3)o2)c2ccccc2[nH]1`?
TWEAK-Fn14 inh: -12.9; Peg3 prom inh-1: -16.1; HIF-2a inh: -62.2; CF NFkB block: -25.5; TROY signal inh: -9.8; KKLEB tox: -3.7

What do the screens show for `CCn1c(/C=C2\C(=O)Nc3ccccc32)nc2ccccc2c1=O`?
TWEAK-Fn14 inh: 16.4; Peg3 prom inh-1: 51.8*; HIF-2a inh: 12.2; CF NFkB block: 9.4; TROY signal inh: 5.0; KKLEB tox: -16.8; Peg3 prom inh-2: 35.0

How did CCOC(=O)c1c(S(=O)(=O)NCCc2ccc(OC)c(OC)c2)c(C)n(C)c1C do in these assays?
TWEAK-Fn14 inh: -10.5; Peg3 prom inh-1: -1.3; HIF-2a inh: 11.2; CF NFkB block: 30.4; TROY signal inh: -6.7; KKLEB tox: -18.6

What do the screens show for `CCN(CC)CCN(C(=O)c1cc2c(ccc3ccccc32)oc1=O)c1nc2cc3c(cc2s1)OCCO3`?
TWEAK-Fn14 inh: -6.1; Peg3 prom inh-1: 95.9*; HIF-2a inh: -19.0; CF NFkB block: -6.8; TROY signal inh: 13.8; KKLEB tox: -1.7; Peg3 prom inh-2: -10.8

How did COc1ccc2nc(Cl)cc(Cl)c2c1 do in these assays?
TWEAK-Fn14 inh: -28.7; Peg3 prom inh-1: -6.8; HIF-2a inh: 13.9; CF NFkB block: -1.3; TROY signal inh: -4.3; KKLEB tox: -9.0

Results for COc1ccccc1OC(=O)c1cc2ccccc2oc1=O ?
TWEAK-Fn14 inh: -8.1; Peg3 prom inh-1: -4.3; HIF-2a inh: 8.2; CF NFkB block: -7.6; TROY signal inh: -26.5; KKLEB tox: 3.5

How did COc1ccc(C2c3ccc4ccccc4c3Oc3ncn(CCO)c(=N)c32)cc1OC (stereo unspecified) do in these assays?
TWEAK-Fn14 inh: -21.4; Peg3 prom inh-1: 59.8*; HIF-2a inh: 10.7; CF NFkB block: 39.1; TROY signal inh: 15.3; KKLEB tox: -4.9; Peg3 prom inh-2: 81.9*

How did C=CCn1c(SCC(=O)c2[nH]c(C)c(C(=O)OCC)c2C)nc2scc(-c3ccc(OC)c(OC)c3)c2c1=O do in these assays?
TWEAK-Fn14 inh: -56.5; Peg3 prom inh-1: 86.3*; HIF-2a inh: 8.8; CF NFkB block: 56.5*; TROY signal inh: 15.9; KKLEB tox: -41.9; Peg3 prom inh-2: 11.4

Results for COc1ccc(CC(=O)N[C@@H]2c3ccccc3CC[C@@H]2OCc2ccccc2)cc1 ?
TWEAK-Fn14 inh: 12.8; Peg3 prom inh-1: -10.0; HIF-2a inh: 3.6; CF NFkB block: -3.6; TROY signal inh: 4.8; KKLEB tox: 16.1

Results for CCN(C(=O)Cn1cc(C(F)(F)F)ccc1=O)c1c(N)n(Cc2ccccc2)c(=O)[nH]c1=O ?
TWEAK-Fn14 inh: -21.2; Peg3 prom inh-1: 9.4; HIF-2a inh: 13.8; CF NFkB block: 3.8; TROY signal inh: 5.0; KKLEB tox: 0.8

How did C/C(=N\N=C(N)N)c1ccc(Cl)cc1Cl do in these assays?
TWEAK-Fn14 inh: 5.1; Peg3 prom inh-1: 71.1*; HIF-2a inh: -0.9; CF NFkB block: -5.4; TROY signal inh: 12.3; KKLEB tox: -18.0; Peg3 prom inh-2: 72.6*

How did COc1ccc(OCCCC(=O)NCCc2ccc(OC)c(OC)c2)cc1 do in these assays?
TWEAK-Fn14 inh: 13.5; Peg3 prom inh-1: 6.2; HIF-2a inh: 10.7; CF NFkB block: 2.4; TROY signal inh: 20.8; KKLEB tox: 5.4

Results for COc1cc2nc(SCC(=O)NCc3ccco3)n(Cc3ccc(Cl)cc3)c(=O)c2cc1OC ?
TWEAK-Fn14 inh: -4.2; Peg3 prom inh-1: 50.9*; HIF-2a inh: 20.3; CF NFkB block: 42.1; TROY signal inh: -3.0; KKLEB tox: 4.7; Peg3 prom inh-2: 11.8

Results for COc1ccc(-c2cc(C(=O)Nc3ccccc3N3CCOCC3)c3ccccc3n2)cc1OC ?
TWEAK-Fn14 inh: 40.3; Peg3 prom inh-1: 57.6*; HIF-2a inh: -3.9; CF NFkB block: 18.4; TROY signal inh: 38.8; KKLEB tox: -10.9; Peg3 prom inh-2: 61.8*

Source: PubChem (Sanford-Burnham Center for Chemical Genomics)
